Results from PubChem BioAssay (NCI).
“And” between values parts separate entries of the source, which are not always exact repeats. Identical values can stand only once. About 83,000 compounds went through this panel and 20% of them were active in at least one assay; those are over-represented in the sample as a whole.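 A percent growth of 40 corresponds to 60% growth inhibition; 0 means no net growth; -100 means all cells died. Active threshold: below 10.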 The source made the active and inactive calls.

Key:
Experiment in all cases: NCI-60 one-dose screen, 48 h (100 = growth as untreated, 0 = no growth, -100 = all killed)
SR leukemia = test system: SR leukemia
RPMI-8226 leukemia = test system: RPMI-8226 leukemia
OVCAR-8 ovarian = test system: OVCAR-8 ovarian
OVCAR-5 ovarian = test system: OVCAR-5 ovarian
OVCAR-4 ovarian = test system: OVCAR-4 ovarian
SK-OV-3 ovarian = test system: SK-OV-3 ovarian
IGROV1 ovarian = test system: IGROV1 ovarian
OVCAR-3 ovarian = details: 10 µM unless noted
HS 578T breast = test system: HS 578T breast
NCI/ADR-RES ovarian = test system: NCI/ADR-RES ovarian

Measured: growth

COc1cc(Nc2nc3ccccc3cc2C(=O)Nc2ccc(F)c(F)c2)cc(OC)c1OC
inactive: SR leukemia; 10 µM unless noted 29.6% | RPMI-8226 leukemia; 10 µM unless noted 21.8% | OVCAR-8 ovarian; 10 µM unless noted 15.5% | OVCAR-5 ovarian; 10 µM unless noted 63.9% | OVCAR-4 ovarian; 10 µM unless noted 23% | SK-OV-3 ovarian; 10 µM unless noted 42.2% | IGROV1 ovarian; 10 µM unless noted 30.8% | OVCAR-3 ovarian 10.6% | HS 578T breast; 10 µM unless noted 61.2%
active: NCI/ADR-RES ovarian; 10 µM unless noted 6.91%

CCNC(=S)n1nc(SC)c(C(=O)OCC)c1N
inactive: SR leukemia; 10 µM unless noted 89.2% | RPMI-8226 leukemia; 10 µM unless noted 110% | OVCAR-8 ovarian; 10 µM unless noted 110% | OVCAR-5 ovarian; 10 µM unless noted 84.8% | OVCAR-4 ovarian; 10 µM unless noted 96.7% | SK-OV-3 ovarian; 10 µM unless noted 94% | IGROV1 ovarian; 10 µM unless noted 90.6% | OVCAR-3 ovarian 97.7% | HS 578T breast; 10 µM unless noted 110% | NCI/ADR-RES ovarian; 10 µM unless noted 94.8%

C[C@]12CCc3c(ccc4cc(O)ccc34)[C@@H]1C[C@H](O)[C@@H]2O
inactive: SR leukemia; 10 µM unless noted 110% | RPMI-8226 leukemia; 10 µM unless noted 97.1% | OVCAR-8 ovarian; 10 µM unless noted 94% | OVCAR-5 ovarian; 10 µM unless noted 104% | OVCAR-4 ovarian; 10 µM unless noted 106% | SK-OV-3 ovarian; 10 µM unless noted 106% | IGROV1 ovarian; 10 µM unless noted 103% | OVCAR-3 ovarian 96.7% | HS 578T breast; 10 µM unless noted 84.9% | NCI/ADR-RES ovarian; 10 µM unless noted 96%

COc1cc(/C=C2\CCC/C(=C\c3cc(CN4CCCC4)c(O)c(OC)c3)C2=O)cc(CN2CCCC2)c1O
active: SR leukemia; 10 µM unless noted 8% | OVCAR-8 ovarian; 10 µM unless noted 8.24% | OVCAR-3 ovarian 6.05%
inactive: RPMI-8226 leukemia; 10 µM unless noted 14.2% | OVCAR-5 ovarian; 10 µM unless noted 39.9% | OVCAR-4 ovarian; 10 µM unless noted 47.1% | SK-OV-3 ovarian; 10 µM unless noted 102% | IGROV1 ovarian; 10 µM unless noted 52.7% | HS 578T breast; 10 µM unless noted 63.7% | NCI/ADR-RES ovarian; 10 µM unless noted 59.8%

CCN(Cc1ccccc1)c1ccc(/C=C2\COc3ccccc3C2=O)cc1
active: SR leukemia; 100 µM 7.93%
inactive: SR leukemia; 10 µM 67.5% | RPMI-8226 leukemia; 10 µM 110% | RPMI-8226 leukemia; 100 µM 20.5% | OVCAR-8 ovarian; 10 µM 95.3% | OVCAR-8 ovarian; 100 µM 47.6% | OVCAR-5 ovarian; 10 µM 101% | OVCAR-5 ovarian; 100 µM 98.7% | OVCAR-4 ovarian; 10 µM 102% | OVCAR-4 ovarian; 100 µM 52.1% | SK-OV-3 ovarian; 10 µM 89.4% | SK-OV-3 ovarian; 100 µM 65.2% | IGROV1 ovarian; 10 µM 99.1% | IGROV1 ovarian; 100 µM 40.2% | HS 578T breast; 10 µM 96% | HS 578T breast; 100 µM 59.4% | NCI/ADR-RES ovarian; 10 µM 101% | NCI/ADR-RES ovarian; 100 µM 23.4%

CCCc1cc(C(N)=S)ccn1
inactive: SR leukemia; 10 µM unless noted 104% | RPMI-8226 leukemia; 10 µM unless noted 120% | OVCAR-8 ovarian; 10 µM unless noted 99.3% | OVCAR-5 ovarian; 10 µM unless noted 105% | OVCAR-4 ovarian; 10 µM unless noted 110% | SK-OV-3 ovarian; 10 µM unless noted 100% | IGROV1 ovarian; 10 µM unless noted 105% | OVCAR-3 ovarian 115% | HS 578T breast; 10 µM unless noted 125% | NCI/ADR-RES ovarian; 10 µM unless noted 87.8%

N=C(N)c1ccc(-c2ccc(-c3ccc(Cl)c(Cl)c3)s2)cc1
inactive: OVCAR-5 ovarian; 10 µM unless noted 15.2% | SK-OV-3 ovarian; 10 µM unless noted 94.6% | HS 578T breast; 10 µM unless noted 94% | NCI/ADR-RES ovarian; 10 µM unless noted 83.5%
active: SR leukemia; 10 µM unless noted 5.08% | RPMI-8226 leukemia; 10 µM unless noted -15.6% | OVCAR-8 ovarian; 10 µM unless noted -17% | OVCAR-4 ovarian; 10 µM unless noted -16.2% | IGROV1 ovarian; 10 µM unless noted -49.5% | OVCAR-3 ovarian -87.9%

COc1ccc(C/C(C)=C(/c2ccc(OCCN3CCCC3)cc2)c2ccc(OC(=O)NCc3ccccc3)cc2)cc1
active: SR leukemia; 10 µM unless noted -22.6%
inactive: RPMI-8226 leukemia; 10 µM unless noted 66.7% | OVCAR-8 ovarian; 10 µM unless noted 89.4% | OVCAR-5 ovarian; 10 µM unless noted 81% | OVCAR-4 ovarian; 10 µM unless noted 81.6% | SK-OV-3 ovarian; 10 µM unless noted 104% | IGROV1 ovarian; 10 µM unless noted 101% | OVCAR-3 ovarian 89.8% | HS 578T breast; 10 µM unless noted 81.1% | NCI/ADR-RES ovarian; 10 µM unless noted 97.1%

CCCCCO/N=C\c1c2c(O)c3c(O)c(C)c4c(c3c1O)C(=O)C(C)(O/C=C\C(OC)C(C)C(OC(C)=O)C(C)C(O)C(C)C(O)C(C)/C=C\C=C(\C)C(=O)N2)O4 (stereo not drawn)
inactive: SR leukemia; 10 µM unless noted 13.5% | RPMI-8226 leukemia; 10 µM unless noted 13.1% | OVCAR-8 ovarian; 10 µM unless noted 26.7% | OVCAR-5 ovarian; 10 µM unless noted 49.2% | OVCAR-4 ovarian; 10 µM unless noted 30.3% | SK-OV-3 ovarian; 10 µM unless noted 33.9% | IGROV1 ovarian; 10 µM unless noted 31.1% | OVCAR-3 ovarian 19.4% | NCI/ADR-RES ovarian; 10 µM unless noted 25.2%
active: HS 578T breast; 10 µM unless noted 1.16%

Cc1ccc(NC(=O)c2sc3nc(C)c(C(=O)c4ccccc4)cc3c2N)cc1
inactive: SR leukemia; 10 µM unless noted 45.2% | RPMI-8226 leukemia; 10 µM unless noted 90.1% | OVCAR-8 ovarian; 10 µM unless noted 94.6% | OVCAR-5 ovarian; 10 µM unless noted 97.6% | OVCAR-4 ovarian; 10 µM unless noted 89.3% | SK-OV-3 ovarian; 10 µM unless noted 45.8% | IGROV1 ovarian; 10 µM unless noted 95% | OVCAR-3 ovarian 94.8% | HS 578T breast; 10 µM unless noted 75.9% | NCI/ADR-RES ovarian; 10 µM unless noted 95.2%

CCOC(=O)c1nnn(Cc2cc(=O)oc3c2ccc2ccccc23)c1C
inactive: SR leukemia; 10 µM unless noted 97.6% | RPMI-8226 leukemia; 10 µM unless noted 103% | OVCAR-8 ovarian; 10 µM unless noted 98.1% | OVCAR-5 ovarian; 10 µM unless noted 102% | OVCAR-4 ovarian; 10 µM unless noted 97.6% | SK-OV-3 ovarian; 10 µM unless noted 104% | IGROV1 ovarian; 10 µM unless noted 110% | OVCAR-3 ovarian 103% | HS 578T breast; 10 µM unless noted 100% | NCI/ADR-RES ovarian; 10 µM unless noted 108%

COc1ccc(C(=O)c2ccc(OC)c(OC)c2OC)cc1
18.5% (inactive) and -13.9% (active): NCI/ADR-RES ovarian; 10 µM unless noted
inactive: RPMI-8226 leukemia; 10 µM unless noted 35.3% and 27.4% | OVCAR-8 ovarian; 10 µM unless noted 41.8% and 47.4% | OVCAR-5 ovarian; 10 µM unless noted 83.1% and 49.9% | OVCAR-4 ovarian; 10 µM unless noted 82.8% and 42.8% | IGROV1 ovarian; 10 µM unless noted 25.7% and 11.9%
active: OVCAR-3 ovarian -22.8% and -39.4% | HS 578T breast; 10 µM unless noted -9.55% and -14.2%
18% (inactive) and 3.38% (active): SK-OV-3 ovarian; 10 µM unless noted
43.5% (inactive) and 8.36% (active): SR leukemia; 10 µM unless noted

CC(Sc1ccccc1)C(=O)O (stereo not drawn)
inactive: SR leukemia; 10 µM unless noted 153% | RPMI-8226 leukemia; 10 µM unless noted 117% | OVCAR-8 ovarian; 10 µM unless noted 99.5% | OVCAR-5 ovarian; 10 µM unless noted 106% | OVCAR-4 ovarian; 10 µM unless noted 102% | SK-OV-3 ovarian; 10 µM unless noted 97.3% | IGROV1 ovarian; 10 µM unless noted 81.4% | OVCAR-3 ovarian 106% | HS 578T breast; 10 µM unless noted 115% | NCI/ADR-RES ovarian; 10 µM unless noted 111%
